# Measurements published in the supplement of paper PMC7366291.
# Where a name gives a salt, the structure may show the parent alone. ± gives the standard deviation or the standard deviation of the averaged measurements.
# How the values were obtained:
# Conditions in all cases: 25 µM; exposure: 24-48 hpf
# [1] = test system: Danio rerio Tg(wt1b:EGFP) embryo, pronephros; assay: glomerular separation, fold change vs DMSO control; higher = glomeruli further apart (abnormal)
# Method in brief: (§1)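 Every feature is expressed as a fold change relative to the averaged DMSO-treated embryos of the same day. The exposure ran from 24 to 48 hpf at 28.5°C, with dechorionated Tg(wt1b:EGFP) zebrafish embryos in HEPES-buffered E3 containing 0.003% PTU, 0.5% DMSO and 25 μM compound. Dorsal pronephros images taken in agarose-filled 96-well plates were reduced to maximum projections, on which 16 reference points were set by hand in Fiji for a macro to compute distances and angles. Values more than 2 SD from the feature mean were not used.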
# [2] = test system: Danio rerio Tg(wt1b:EGFP) embryo, pronephros; assay: glomerular width (mean of left and right), fold change vs DMSO control; higher = wider glomerulus
# Method in brief: as §1
# [3] = test system: Danio rerio Tg(wt1b:EGFP) embryo, pronephros; assay: fraction of imaged embryos annotated as normal kidney; higher = less nephrotoxic; extreme values may be limits of the assay
# Method in brief: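 The read-out is the proportion of embryos in each treatment manually annotated as normal-kidney. Exposure ran from 24 to 48 hpf at 28.5°C in 12-well plates, using dechorionated Tg(wt1b:EGFP) zebrafish embryos in 5 mM HEPES-buffered E3 with 0.003% PTU, 0.5% DMSO and 25 μM compound. For imaging, larvae were anaesthetised with tricaine, positioned dorsally in agarose-filled 96-well plates and captured by widefield fluorescence (470 nm, 10 z-slices), with scoring done on maximum projections.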
# [4] = test system: Danio rerio Tg(wt1b:EGFP) embryo, pronephros; assay: pronephric angle neck segment to proximal convoluted tubule (mean of left and right), fold change vs DMSO control; higher = larger pronephric angle
# Method in brief: as §1
Compound,glomerular separation [1],glomerular width [2],fraction of imaged embryos annotated as normal kidney [3],pronephric angle neck segment [4]
Nc1nc(=O)n([C@@H]2CS[C@H](CO)O2)cc1F [(-)-Emtricitabine],1.08 ± 0.4,1.06 ± 0.019,0.917,0.999 ± 0.073
CC(C)(Oc1ccc(CCNC(=O)c2ccc(Cl)cc2)cc1)C(=O)O [Bezafibrate],0.842 ± 0.27,0.988 ± 0.072,0.917,0.966 ± 0.0086
Cc1ccc(O)c([C@H](CCN(C(C)C)C(C)C)c2ccccc2)c1 [Tolterodine tartrate],1.13 ± 0.42,1.06 ± 0.022,0.818,0.986 ± 0.044
Cc1c(Nc2ncccc2C(=O)O)cccc1C(F)(F)F [Flunixin meglumine],6.16 ± 1.6,0.491 ± 0.031,0,1.9787 ± 0.0013
CN1CCC(=C2c3ccccc3CCc3cccnc32)CC1 [Azatadine maleate],1.11 ± 0.32,0.9513 ± 0.00027,1,0.99 ± 0.037
COc1ccc(Cl)cc1C(=O)NCCc1ccc(S(=O)(=O)NC(=O)NC2CCCCC2)cc1 [Glibenclamide],0.804 ± 0.39,1.05 ± 0.023,0.818,0.999 ± 0.047
Cc1ccsc1/C=C/C1=NCCCN1C [Morantel tartrate],0.982 ± 0.26,1.132 ± 0.011,0.5,1.01 ± 0.019
O=C1c2ccccc2S(=O)(=O)N1CCCCN1CCN(c2ncccn2)CC1 [Ipsapirone],1.28 ± 0.67,0.908 ± 0.038,0.917,1.054 ± 0.0035
CCCCOc1ccc(CC(=O)NO)cc1 [Bufexamac],1.11 ± 0.37,1.015 ± 0.0014,0.75,0.9927 ± 0.0019
CN1CCN(C2=Nc3cc(Cl)ccc3Nc3ccccc32)CC1 [Clozapine],0.792 ± 0.2,1.05 ± 0.011,1,0.975 ± 0.058
N[C@@H](C(=O)N[C@@H]1C(=O)N2C(C(=O)O)=C(Cl)CS[C@H]12)c1ccccc1 [Cefaclor hydrate],1 ± 0.21,0.95 ± 0.093,0.833,1.01 ± 0.028
O=C(O)c1cn(C2CC2)c2cc(N3CCNCC3)c(F)cc2c1=O [Ciprofloxacin hydrochloride monohydrate],0.914 ± 0.36,0.94012 ± 0.00024,0.833,0.988 ± 0.023
CCN(CC)CCOC(=O)c1ccc(N)cc1 [Procaine hydrochloride],0.828 ± 0.2,1.057 ± 0.0024,0.667,1.081 ± 0.0098
CCCC1O[C@@H]2C[C@H]3[C@@H]4CCC5=CC(=O)C=C[C@]5(C)[C@H]4[C@@H](O)C[C@]3(C)[C@]2(C(=O)CO)O1 (stereo partly specified) [Budesonide],0.957 ± 0.24,1.29 ± 0.049,0.833,1.04 ± 0.12
O=C(O)c1cc(=O)c2c(OCC(O)COc3cccc4oc(C(=O)O)cc(=O)c34)cccc2o1 [Cromolyn disodium salt],0.753 ± 0.22,1.08 ± 0.011,0.909,1.0048 ± 0.00061
CN(C)CCCN1c2ccccc2CCc2ccccc21 [Imipramine hydrochloride],0.946 ± 0.39,1.02 ± 0.14,0.75,0.996 ± 0.041
CC(C)C(=O)Nc1ccc([N+](=O)[O-])c(C(F)(F)F)c1 [Flutamide],1.54 ± 1.1,1.12 ± 0.03,0.667,1.05 ± 0.031
CCN(CC)CC#CCOC(=O)C(O)(c1ccccc1)C1CCCCC1 (stereo unspecified) [Oxybutynin chloride],1.32 ± 0.54,1.04 ± 0.022,1,0.985 ± 0.028
O=C1CC2(CCCC2)CC(=O)N1CCCCN1CCN(c2ncccn2)CC1 [Buspirone hydrochloride],0.901 ± 0.35,1.02 ± 0.022,0.75,1.01 ± 0.034
O=c1n(CCCN2CCN(c3cccc(Cl)c3)CC2)nc2ccccn12 [Trazodone hydrochloride],1.2 ± 0.34,0.97 ± 0.015,1,0.997 ± 0.0034
C[C@@H](c1ncncc1F)[C@](O)(Cn1cncn1)c1ccc(F)cc1F [Voriconazole],0.875 ± 0.21,1.02 ± 0.015,0.5,1.01 ± 0.027
Cc1cc(CC(=O)O)n(C)c1C(=O)c1ccc(Cl)cc1 [Zomepirac sodium salt],0.83 ± 0.4,0.811 ± 0.033,0.273,1.23 ± 0.062
OC(Cn1cncn1)(Cn1cncn1)c1ccc(F)cc1F [Fluconazole],1.11 ± 0.31,0.967 ± 0.095,0.917,0.978 ± 0.021
CN1Cc2c(N)cccc2C(c2ccccc2)C1 (stereo unspecified) [Nomifensine maleate],0.973 ± 0.34,1.04 ± 0.051,1,1.01 ± 0.065
O=C(CCCN1CC=C(n2c(=O)[nH]c3ccccc32)CC1)c1ccc(F)cc1 [Droperidol],1.38 ± 0.42,0.84901 ± 0.00078,0.667,1.04 ± 0.046
C[C@@H](O)[C@H]1C(=O)N2C(C(=O)O)=C(SCCNC=N)C[C@H]12 [Imipenem],0.805 ± 0.16,1.091 ± 0.01,1,0.951 ± 0.015
COC(c1ccccc1)(c1ccccc1)[C@H](Oc1nc(C)cc(C)n1)C(=O)O [Ambrisentan],0.883 ± 0.35,0.873 ± 0.017,0.833,1.09 ± 0.018
CN1CCN(CCCN2c3ccccc3Sc3ccc(Cl)cc32)CC1 [Prochlorperazine dimaleate],1.05 ± 0.37,1.01 ± 0.033,0.833,1.02 ± 0.027
C[C@H]1C[C@H]2[C@@H]3CCC4=CC(=O)C=C[C@]4(C)[C@@]3(F)[C@@H](O)C[C@]2(C)[C@@]1(O)C(=O)CO [Betamethasone],1.2 ± 0.31,1.17 ± 0.088,0.583,1.04 ± 0.053
